# Screens: PubChem, several laboratories
# Mcl1-Noxa inh: Mcl-1/Noxa interaction inhibition. AID 1022. inhibition, % at 21.7 µM. 220,000 compounds, 1.5% hits. TR-FRET Mcl-1/Noxa peptide binding, 2 h. Q07820;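 active = compounds that cut the protein-peptide binding signal by more than 50% relative to plate controls in a single-dose test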;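 note: His-tagged Mcl-1 with rhodamine Noxa BH3 peptide and terbium anti-His antibody; 0% = Mcl-1 plus Noxa peptide wells and 100% = peptide-only wells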
# eIF4E 4G PPI: inhibitors of eIF4E and eIF4G interaction in translation initiation. P63073+Q04637. TR-FRET eIF4E-eIF4GI(517-606) binding, 2 h. inhibition, % at 21.7 µM. 220,000 compounds, 0.37% hits. AID 782;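 active = inhibition above about 30%, limit read from the data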;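 note: 0% = full FRET control wells and 100% = background wells lacking eIF4GI fragment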
# Mcl1-Bid inh: disrupts binding of human Mcl-1 to Bid peptide. 220,000 compounds, 0.97% hits. Q07820. AID 1021. TR-FRET Mcl-1/Bid-Dy647 peptide binding, 1536-well. inhibition, % at 21.7 µM;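 active = compounds that cut the binding signal by more than half at the single screening dose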;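 note: His-tagged Mcl-1 with europium anti-His antibody binding Bid BH3 peptide; 0% = Mcl-1 plus peptide wells and 100% = peptide-only wells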
# 14-3-3 Bad PPI: disrupts binding of bovine 14-3-3 zeta to phospho-Bad peptide; P63103; 220,000 compounds, 0.71% hits; TR-FRET 14-3-3zeta/Dy647-pBad peptide displacement, 1 h; inhibition, % at 21.7 µM;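 active = inhibition above about 70%, limit read from the data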;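 note: 0% = full 14-3-3 plus peptide FRET controls and 100% = background without 14-3-3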
# Pf gamet viab: inhibitors of late stage P. falciparum gametocyte viability; P. falciparum stage V gametocytes, ATP luminescence, 24 h; inhibition, % at 10.9 µM; 150,000 compounds, 0.065% hits; AID 743093;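 active = inhibition above the mean plus 3 SD of compounds within the control limits, set per campaign, cut at about 38% in these data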;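 note: 0% = DMSO wells and 100% = medium only without gametocytes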
# Mcl-1 Bim block: human Bim-Mcl-1 interaction inhibition. 190,000 compounds, 0.1% hits. Bead-based flow cytometry, Bim peptide-Mcl-1 binding. inhibition, % at 10 µM. AID 1009; in the data active = inhibition above about 40%;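 note: 0% = no compound tracer wells and 100% = peptide blocker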
# * marks the source's active call; other numbers are inactive results; nt = no result given; [ ] = another dose, or the depositor's remark. Most compounds without a hit are left out; they make up all but 2.7% or so of the library.
SMILES,Mcl1-Noxa inh,eIF4E 4G PPI,Mcl1-Bid inh,14-3-3 Bad PPI,Pf gamet viab,Mcl-1 Bim block
Cc1ccc(C)c(NC(=O)c2cc[n+](C)cc2)c1,nt,nt,nt,nt,1,nt
Cc1ccc(S(=O)(=O)N2CCN(c3ccccc3)CC2)cc1C(N)=O,10,2,-33,-11,-3,0
COc1ccc(OC)c(/C=N/NC(=O)CSc2cc(C)nc3c(OC)cccc23)c1,39,21,35,86*,-1,0
CC(=O)Nc1ccc([C@H]2[C@H](C)CC[C@H]3C(=O)N4[C@@H](CC[C@@H](C)[C@@H]4c4ccc(NC(C)=O)cc4)C(=O)N32)cc1,-9,4,-14,-9,nt,-3
COc1ccccc1CN(C)CC(=O)NC1CCCc2ccccc21 (configuration not stated),-16,4,-2,2,3,-5
COc1c(Cl)cc(-c2noc(C)c2C(=O)NC(C)C)cc1Cl,15,42*,-5,0,nt,-4
CC(C)C(NC(=O)C(NC(=O)C1O[C@@H]2OC(C)(C)O[C@@H]2[C@H]2OC(C)(C)O[C@@H]12)C(C)C)C(=O)O (some centres not stated),17,3,-18,-3,12,0
Fc1ccc(Nc2nc(-c3ccncc3)cs2)cc1,51*,-2,-10,-7,38,-2
O=C(NNC(=O)C12CC3CC(CC(C3)C1)C2)c1ccco1,-4,3,-20,6,nt,88*
Cc1cc(Cl)ccc1OCCCC(N)=O,71*,-1,-10,3,nt,-2
O=C(CSc1nc2[nH]ncc2c(=O)n1-c1ccc(Cl)c(Cl)c1)NCc1ccccc1Cl,-7,-3,-13,-17,-9,0
Cc1ccc(COc2cccc3c2CCN(Cc2ccc(F)cc2)C3=O)cc1,12,5,54*,4,nt,-3
O=C(C1=C(O)C(=O)N(c2ncccn2)C1c1cccc(Cl)c1)c1ccco1 (configuration not stated),63*,2,43,54,nt,0
Cc1cc(C)n2c(SC/C(O)=C(\C#N)c3nc4ccccc4[nH]3)nnc2n1,86*,9,-7,-5,20,-1
CCC(=O)NC(c1ccc(OC)cc1)c1c(O)ccc2ccccc12 (configuration not stated),5,2,-8,-18,8,0
O=c1cc(-c2ccccc2)nc(SCCOc2ccccc2Cl)[nH]1,-1,-2,-19,-4,0,0
O=C(O)CCSc1nnc(SCC(=O)NCC(F)(F)F)s1,14,56*,-35,7,nt,-4
O=C(Nc1nccs1)c1cn(-c2ccccc2)nc1-c1ccncc1,-46,-4,-91,29,69*,-1
CC(=O)Nc1ccc2ccccc2c1,8,5,-12,92*[fluorescence artefact?],nt,-2
Cn1c(C(=O)NC2CC2)cc(=O)n(C)c1=O,1,2,5,-11,10,-1
CS(=O)(=O)c1ccc(CNC(=O)C2(C(F)(F)F)C/C(=C/CCO)CCCO2)cc1 (configuration not stated),nt,nt,nt,nt,18,nt
CCOC(=O)c1ccccc1NC(=O)Cn1cnc2c(nnn2-c2ccc(C)cc2)c1=O,-15,50*,-15,12,nt,0
CN1CCN(c2ccc(Cl)cc2NC(=O)c2ccc(S(=O)(=O)N3CCCCCC3)cc2)CC1,74*,-10,-45,25,nt,0
COc1ccccc1CNC(=O)Cc1ccc(Br)cc1,19,3,3,15,-8,-1
CC(=O)NC1C(=O)N=C(SC(C)C(=O)Nc2cccc(Cl)c2)NC1=O (configuration not stated),19,-4,-26,87*,2,0
Cc1nn(-c2nc3ccccc3[nH]2)c(=O)c2ccccc12,0,1,-9,1,61*,1
Cc1c(N2C(=O)CS/C2=N\N=C\c2ccc(Br)cc2)c(=O)n(-c2ccccc2)n1C,13,-3,1,-4,nt,2
